According to PubChem BioAssay AID1233 (SRMLSC, 2008):
Entries with a potency or affinity are not part of this list. Activity calls are given as the source filed them.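 Rule for the calls: active = a dose-response curve fit returns a half-maximal inhibitory concentration, extrapolated values included; inactive = the fit returns no such concentration.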

Target: HMG-CoA reductase [Enterococcus faecalis] (UniProt Q9FD70)
Assay: inhibitors of E. faecalis class II HMGR, confirmation, biochemical, Enterococcus faecalis (AID 1233)

Structure (SMILES)	outcome
CCCCC(c1nnnn1CCOC)N1CCN(CC)CC1 (configuration not stated)	inactive
CC(=O)N1CCN(S(=O)(=O)c2ccc(C)c([N+](=O)[O-])c2)C1C(C)C (configuration not stated)	inactive
CC(=O)NC(Cc1cccc(F)c1)C(=O)NC1CCN(c2ncccc2[N+](=O)[O-])CC1 (configuration not stated)	inactive
O=C(NCC1CCCO1)C(c1cccs1)N(Cc1cccs1)C(=O)Cn1nnc(-c2cccs2)n1 (configuration not stated)	inactive
NC(=O)c1ccc2nc(NC(=O)c3ccc(N)cc3)sc2c1	inactive
CCOc1cc(/C=N\NC(=O)OC(C)(C)C)ccc1OC(=O)c1ccco1	inactive
N#Cc1nc(COc2ccc(-c3ccccc3)cc2)oc1NCCCN1CCOCC1	inactive
Cc1ccccc1Nc1nc(N)nc(CN2CCN(Cc3ccc4c(c3)OCO4)CC2)n1	inactive
Cc1cccc(NC(=O)CSc2ccc(-c3ccc4c(c3)OCO4)nn2)c1C	inactive
CCC1(CC)C(=O)NN(c2ccccc2)C1=O	inactive
Cc1ccc(S(=O)(=O)N2CCN(C(=O)CSc3nnc(-c4ccco4)o3)CC2)cc1	inactive
O=C(Nc1cccnc1)c1ccc(COc2ccccc2Cl)o1	inactive
